Compound activity from PubChem.
Only some compounds are listed: those with a hit (about 2.2% of all), similar ones and a draw of the others.
proKLK7 act – activates the human kallikrein-7 zymogen; P49862; purified proKLK7, EDANS-DABCYL substrate fluorescence; 100% is mature enzyme control, 0% vehicle; activation, % at 7 µM; hit rate 0.9% among 370,000; AID 652039;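 active = activation above the mean of all tested compounds plus 3 SD, computed per campaign excluding outliers beyond control limits, cut at about 13% in these data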
NPR1 activator – GC-A (human) enzyme activation | P16066 | HEK293 GC-A cells, cGMP TR-FRET, EC30 ANP; 0% at EC30 ANP, 100% saturating ANP | activation, % at 10 µM | hit rate 0.14% among 370,000 | AID 1671463; in the data active = activation above about 40%
ADAM10 inh – inhibitors of human ADAM10; inhibition, % at 7 µM; O14672; recombinant ADAM10, EDANS/DABCYL FRET peptide cleavage, 3 h; hit rate 0.62% among 370,000;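 active = inhibition above a per-campaign cutoff equal to the mean of compounds falling between control-based bounds plus 3 SD, cut at about 20% in these data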
Target sequence (O14672 214-748 limits assumed): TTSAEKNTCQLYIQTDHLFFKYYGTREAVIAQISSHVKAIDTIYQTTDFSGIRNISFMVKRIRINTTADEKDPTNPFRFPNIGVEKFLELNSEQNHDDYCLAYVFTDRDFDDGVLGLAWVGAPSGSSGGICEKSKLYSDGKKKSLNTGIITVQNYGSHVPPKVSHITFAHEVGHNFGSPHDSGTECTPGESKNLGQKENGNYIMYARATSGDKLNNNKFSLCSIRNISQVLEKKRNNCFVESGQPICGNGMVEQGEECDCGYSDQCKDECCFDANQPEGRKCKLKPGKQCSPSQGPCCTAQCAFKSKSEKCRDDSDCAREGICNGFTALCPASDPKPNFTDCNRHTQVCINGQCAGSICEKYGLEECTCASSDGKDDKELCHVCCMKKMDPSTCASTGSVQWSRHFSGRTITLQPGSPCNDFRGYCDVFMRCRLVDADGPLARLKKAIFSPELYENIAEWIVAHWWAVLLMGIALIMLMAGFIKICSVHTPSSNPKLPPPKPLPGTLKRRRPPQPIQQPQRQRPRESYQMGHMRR
ADAM17 inh – inhibitors of human ADAM17; P78536; inhibition, % at 6.95 µM; recombinant ADAM17, EDANS/DABCYL FRET peptide cleavage; hit rate 0.83% among 370,000; AID 720648;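 active = inhibition above the mean of compounds lying between control limits plus 3 SD, set per campaign, cut at about 8.5% in these data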
GC-B act – GC-B (human) receptor activation; P20594; HEK293-GC-B cells, CNP EC30, cGMP TR-FRET; 0% at EC30 CNP, 100% saturating CNP; activation, % at 10 µM; hit rate 0.11% among 370,000; AID 1920062;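 active = activation at 10 µM reaching about 35% in either raw or pattern-adjusted values, limit read from the data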
KLK7 act conf – proKLK7 activation, confirmation; shares compounds with proKLK7 act; purified proKLK7, EDANS-DABCYL substrate fluorescence; scaled: vehicle 0, mature enzyme 100; activation, % at 7 µM; hit rate 68% among 3,200;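 active = activation, as change over the incubation, above the mean of all tested compounds plus 3 SD, cut at about 13% in these data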
EDANS interfere – optically interferes with EDANS-DABCYL signal, flagging KLK7 hits; shares compounds with proKLK7 act; EDANS-DABCYL substrate fluorescence interference, no enzyme, 4 h; solvent 0%, active enzyme control 100%; activation, % at 7 µM; hit rate 80% among 3,200; AID 686952;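 active = activation above the all-compound mean plus 3 SD, ignoring values outside control-based bounds, cut at about 4.8% in these data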;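 note: value is the 4 h activation minus the activation read at time zero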
EDANS interf – counter-screen for kallikrein-7 activators: EDANS-DABCYL interference, dose response; EC50, µM; AID 720493; EDANS-DABCYL peptide fluorescence interference, no enzyme; shares compounds with proKLK7 act; hit rate 20% among 250;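 active = compounds that raise the fluorescence signal in this interference counterscreen, with EC50 at or below 10 µM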;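 note: intact quenched peptide substrate alone read at 355 nm excitation and 520 nm emission; signal is fluorescence gain from T0 to T4 after four hours at room temperature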
Hits are given with their value; n = inactive; x = no result shown.

SMILES	proKLK7 act	NPR1 activator	ADAM10 inh	ADAM17 inh	GC-B act	KLK7 act conf	EDANS interfere	others
COC(=O)c1ccccc1NC(=O)c1cccs1	n	n	n	n	n	x	x
COC(=O)CCC(=O)N1C2=NC3=C(C(=O)N(Cc4ccc5c(c4)OCO5)C3=O)C3N(C)c4ccccc4[C@]23C[C@H]1CO (some centres not stated)	n	n	n	n	n	x	x
CCOC(=O)CNS(=O)(=O)c1ccc2c3c(cccc13)C(=O)N2CC	77	n	n	n	n	64	69
Cc1cc(O)ccc1NS(=O)(=O)c1ccc2c3c(cccc13)C(=O)N2	81	n	n	n	n	86	98
Cc1cccc(N=c2oc3cc(O)ccc3cc2C(N)=O)c1	53	n	n	n	n	27	27
O=C(c1cccc(F)c1F)N1CCCC(c2nc(-c3cccs3)no2)C1 (configuration not stated)	n	n	n	n	n	x	x
CC1CCN(C(=O)c2[nH]c(C(F)(F)F)nc2-c2ccccc2)CC1	n	n	n	n	n	x	x
O=C(Nc1ccc(C2=CN(Cc3ccccc3)CCC2=O)cc1)OCc1ccccc1	20	n	n	n	n	n	n
CCN1C(=O)/C(=C/C=C2/SCCN2C)SC1=S	n	n	n	n	n	x	x
CCSc1nc2c(c(=O)[nH]1)C(c1ccc(C)cc1)C1=C(CCCC1=O)N2 (configuration not stated)	17	n	n	n	n	n	n
O=C1c2ccccc2NC(c2cccc(O)c2)N1c1ccccc1 (configuration not stated)	44	n	n	n	n	n	15
O=S(=O)(Nc1ccc(-c2nc3cccnc3s2)cc1)c1ccccc1F	99	n	n	n	n	66	73
OC(c1ccc(F)c(F)c1)c1ncc(-c2ccc(Cl)cc2)[nH]1 (configuration not stated)	n	n	n	n	n	x	x
COc1ccc(-c2c(NC(=O)C(C)C)n(C)c3ccccc3c2=O)cc1	16.3	n	n	n	n	17.5	19.8
COC(=O)[C@@]12CCCCC3=C1N(CCC3)C(=O)[C@H]2CC(=O)NCc1cccc(C(F)(F)F)c1	n	n	n	n	n	x	x
CC(=O)Oc1ccc2c(=O)c(-c3ccccc3)c(C)oc2c1	121.2	n	n	n	n	446.2	384.3
CCc1cc(=O)oc2c3c(cc(OCC(=O)NCCCOC)c12)OC(C)(C)CC3	19	n	n	n	n	30	29
CCN(CC)Cc1c(O)ccc2c(=O)c(-c3ccccc3OC)coc12	85	n	n	n	n	51	74
COc1cc(NC(=O)c2cccs2)c(OC)cc1NC(=O)Nc1ccc(F)cc1	99	n	n	n	n	71	117
Cc1ccc(N2C(=O)c3ccccc3NC2c2ccccc2O)cc1 (configuration not stated)	n	n	n	n	n	x	x
Cc1ccc(-c2cn3cccnc3n2)cc1NC(=O)c1cccs1	33.0	n	n	n	n	35.2	39.0
CC1=C(C(=O)N(C)C)CC(CC(=O)NCCCCc2ccccc2)C(=O)N1Cc1ccc(F)cc1 (configuration not stated)	n	n	n	n	n	x	x
Cc1cccn2c(=O)c3cc(C(=O)NCCc4ccccc4)c(=N)n(CC4CCCO4)c3nc12 (configuration not stated)	n	n	n	n	n	x	x
Nc1cccc2c1C(=O)N(Cc1cccc(Cl)c1)C2=O	27	n	n	n	n	n	n
COc1ccc(N2CCCN(CC(=O)Nc3ccc(Cl)cc3)CC2)cc1	n	n	n	n	n	x	x
SMILES	proKLK7 act	NPR1 activator	ADAM10 inh	ADAM17 inh	GC-B act	KLK7 act conf	EDANS interfere	others
O=C(c1ccccc1F)N1CCN(S(=O)(=O)c2ccc(S(=O)(=O)N3CCCCCC3)cc2)CC1	n	n	n	n	n	x	x
Cc1ccc(C2C=C(c3ccccc3OC(F)F)Nc3ncnn32)cc1 (configuration not stated)	17.9	n	n	n	n	75.7	79.5
O=C(CN1CCN(c2ccc(O)cc2)CC1)Nc1cc(S(=O)(=O)N2CCCC2)ccc1Cl	n	n	n	n	n	x	x
CS(=O)(=O)NN1C(=O)c2ccccc2NC12CCCC2	72	n	n	n	n	38	51
Cc1cc(=O)oc2c3c(cc(OCC(=O)NCCC(=O)O)c12)OC(C)(C)CC3	40	n	n	n	n	64	64
CC(C)CCNC(=O)C1CCN(c2cncnc2)CC1	n	n	n	n	n	x	x
O=C(O)c1ccc(-c2nc(-c3ccccc3)c(-c3ccccc3)[nH]2)cc1	46.2	n	n	n	n	78.8	81.1
COc1cccc(NC(=O)NNC(=O)CCc2ccc(O)c(O)c2)c1	19	n	n	n	n	13	16
COc1ccccc1NC(=O)c1cccs1	n	n	n	n	n	x	x
COc1cc(C=Nn2c(-c3ccccc3F)n[nH]c2=S)ccc1OCc1ccccc1	n	n	n	n	n	x	x
CCc1cc(=O)oc2cc(OC(=O)c3ccco3)ccc12	352.7	n	n	n	n	788.5	761.3
CCOC(=O)C1=C(N)Oc2cc(O)ccc2C1c1ccccc1 (configuration not stated)	n	n	n	n	n	x	x
COCCCNC(=S)N/N=C/c1ccc(N(C)C)cc1	26	n	n	n	n	41	41
O=C(COC(=O)c1cc2ccccc2cc1O)Nc1ccccc1F	14	n	n	n	n	15	13
CCc1cc(=O)oc2cc(OS(C)(=O)=O)ccc12	n	n	n	n	n	x	x
COC(=O)[C@]12C[C@H](CC(=O)NCc3cccc4ccccc34)C(=O)N(CCC3=CCCCC3)C1=C[C@H](C1CCCC1)O[C@@H]2C	n	n	n	n	n	x	x
O=C1CC(c2ccccc2)c2cc(O)ccc2O1 (configuration not stated)	n	x	n	n	x	x	x
COCCNS(=O)(=O)c1ccc2c3c(cccc13)C(=O)N2C	28	n	n	n	n	78	88
CCOc1ccc(OCC(=O)N2CCC3(CC2)CC(=O)c2ccccc2O3)cc1	n	n	n	n	n	x	x
Cc1cc(=O)oc2cc(OC(=O)c3ccco3)ccc12	459.2	n	n	n	n	728.9	769.0
COc1cccc(N=c2oc3cc(O)ccc3cc2C(=O)NCC2CCCO2)c1 (configuration not stated)	66	n	n	n	n	n	6.5
COc1ccc2c(c1)CN1C(=O)N(C3CCCC3)S(=O)(=O)CC21 (configuration not stated)	n	n	n	n	n	x	x
O=C(NC1CCCCN(Cc2ccc(Cl)cc2)C1=O)c1ccccn1 (configuration not stated)	n	n	n	n	n	x	x
CC(C)NC(=O)N(C)C[C@H]1Oc2ccc(NC(=O)Nc3ccccc3)cc2C(=O)N([C@H](C)CO)C[C@@H]1C	n	n	n	n	n	x	x
NC(=O)CSc1nnc(-c2ccccn2)n1Cc1ccco1	n	n	n	n	n	x	x
CCc1cc(=O)oc2c3c(cc(OCC(=O)NCCN4CCOCC4)c12)OC(C)(C)CC3	39	n	n	n	n	n	n
